From PubChem BioAssay (Tox21)
Values joined by “and” are separate entries in the source; they are usually repeats but may differ in a detail not shown here. Equal entries are not always repeated. Records with an inconclusive call do not appear. Some compounds were tested as several samples or in several runs, with calls that do not always agree. Active and inactive are the calls of the source. Calls follow the shape of the dose curve; as a rule, active = well fitted curve in the direction sought with a large enough effect in the repeat runs; inconclusive = weak or mixed curves; inactive = no such curve, though single readings can be large; an effect the other way counts as inactive or inconclusive.

Tests used:
[1] = A CellTox Green Cytotoxicity Assay to monitor cytotoxicity in HepG2 cells - 0 hour (AID 1224882); also: nearly all actives have a fitted effect of over 35% in size
Procedure, shortened: (§1)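 Read-out is fluorescence of a cyanine dye excluded from live cells that stains DNA of dead HepG2 cells, with signal proportional to cytotoxicity. Plates were read at 0, 8, 16, 24, 32 and 40 h after compound addition.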

[2] = A CellTox Green Cytotoxicity Assay to monitor cytotoxicity in HepG2 cells - 32 hour (AID 1224883); also: nearly all actives have a fitted effect of over 50% in size; also: potency is read from the fitted curve at half-maximal effect
Procedure, shortened: as §1

[3] = qHTS RealTime-Glo MT Cell Viability Assay in HepG2 cells - 16 hour (AID 1224885); also: nearly all actives have a fitted effect of over 50% in size; also: potency is read from the fitted curve at half-maximal effect
Procedure, shortened: (§2)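 Tox21 10K library screened in qHTS format on HepG2 cells carrying RealTime-Glo reagents. Compounds were added after a 5 h preincubation, and the luminescent signal from continuous culture was measured repeatedly during 40 h treatment.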

[4] = qHTS RealTime-Glo MT Cell Viability Assay in HEK293 cells - 8 hour (AID 1224887); also: nearly all actives have a fitted effect of over 50% in size; also: potency is read from the fitted curve at half-maximal effect; as to activity change, negative = cytotoxicity: top concentration of the series differs between compounds
Procedure, shortened: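 Cells were seeded together with NanoLuc luciferase and a prosubstrate that viable cells reduce to a luciferase substrate. After a 5 h incubation at 37 C/5% CO2, compounds were added and luminescence was measured repeatedly during 40 h of treatment.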

[5] = A CellTox Green Cytotoxicity Assay to monitor cytotoxicity in HEK293 cells - 16 hour (AID 1224888); also: nearly all actives have a fitted effect of over 35% in size; also: potency is read from the fitted curve at half-maximal effect
Procedure, shortened: (§3)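 Nonlytic real-time cytotoxicity: HEK293 + CellTox Green reagent plated, 5 h preincubation, pintool compound addition (23 nL in DMSO), 37 C for 40 h, fluorescence measured at successive time points.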

[6] = qHTS RealTime-Glo MT Cell Viability Assay in HepG2 cells - 0 hour (AID 1224889); also: nearly all actives have a fitted effect of over 50% in size
Procedure, shortened: as §2

[7] = A CellTox Green Cytotoxicity Assay to monitor cytotoxicity in HepG2 cells - 8 hour (AID 1224890); also: nearly all actives have a fitted effect of over 45% in size; also: potency is read from the fitted curve at half-maximal effect
Procedure, shortened: as §1

[8] = qHTS assay to identify small molecule antagonists of the estrogen receptor alpha (ER-alpha) signaling pathway using the BG1 cell line in the presence of 0.1 nM 17-beta-estradiol - cell viability counter screen (AID 1259241); also: nearly all actives have a fitted effect of over 40% in size; also: potency is read from the fitted curve at half-maximal effect
Procedure, shortened: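 Live-cell protease activity (CellTiter-Fluor fluorescence, 30 min) was read in the same wells after VM7Luc4E2 cells had been exposed to compounds with 0.1 nM 17beta-estradiol for 22 hr at 37C.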

[9] = qHTS RealTime-Glo MT Cell Viability Assay in HEK293 cells - 24 hour (AID 1224886); also: nearly all actives have a fitted effect of over 50% in size; also: potency is read from the fitted curve at half-maximal effect; as to activity change, negative = cytotoxicity: top concentration of the series differs between compounds
Procedure, shortened: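 Luminescence generated by NanoLuc from substrate produced by living HEK293 cells served as the viability signal. Each value reflects the reading at its stated time point during continuous 40 h compound exposure at 37 C.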

[10] = A CellTox Green Cytotoxicity Assay to monitor cytotoxicity in HEK293 cells - 8 hour (AID 1224884); also: nearly all actives have a fitted effect of over 35% in size; also: potency is read from the fitted curve at half-maximal effect
Procedure, shortened: as §3
% is scaled to controls: 0 for no effect and ±100 for the full control effect.

OCCN1CN(CCO)CN(CCO)C1
inactive: Potency [1] | Potency [2] | Potency [3] | Potency [4] | Potency [5] | Potency [6] | Potency [7] | Potency [8]

CCCCCCOc1cc(C)c(O)c(C)c1C
active: Potency [2] 24.8 µM | Potency [9] 15.7 µM | Potency [4] 14 µM | Potency [5] 44.2 µM | Potency [7] 35.1 µM
inactive: Potency [1] | Potency [6] | Potency [8]

CC1(C)C(=O)N(CO)C(=O)N1CO
inactive: Potency [1] | Potency [2] | Potency [3] | Potency [4] | Potency [6] | Potency [7] | Potency [8]

Cc1cccc(N(C)C)c1
inactive: Potency [1] | Potency [2] | Potency [3] | Potency [9] | Potency [4] | Potency [5] | Potency [6] | Potency [7] | Potency [8]

CCCCC(CC)COC(=O)c1ccc(O)cc1 (stereo not given)
inactive: Potency [1] | Potency [3] | Potency [6] | Potency [8]
active: Potency [2] 34.7 µM | Potency [9] 54.7 µM | Potency [7] 38.9 µM

C=C[C@](C)(O)CC[C@@H]1[C@@]2(C)CCCC(C)(C)[C@@H]2CC[C@@]1(C)O
active: Potency [2] 49 µM | Potency [3] 49 µM | Potency [9] 21.9 µM | Potency [7] 54.9 µM
inactive: Potency [1] | Potency [6] | Potency [8]

CC(C)=C1CC[C@@H](C)CC1=O
inactive: Potency [1] | Potency [2] | Potency [3] | Potency [9] | Potency [4] | Potency [5] | Potency [6] | Potency [7] | Potency [8]

O[C@@H](c1cc(C(F)(F)F)nc2c(C(F)(F)F)cccc12)[C@H]1CCCCN1
inactive: Potency [1] | Potency [8]
active: Potency [2] 19 µM | Potency [3] 21.3 µM | Potency [4] 7.56 µM | Potency [7] 26.8 µM

C/C=C/C(=O)Oc1c(CCCCCC(C)C)cc([N+](=O)[O-])cc1[N+](=O)[O-]
active: Potency [2] 38.9 µM | Potency [3] 21.9 µM | Potency [9] 19.5 µM | Potency [8] 27.3 µM
inactive: Potency [1] | Potency [7]

CNC(=S)NN
inactive: Potency [1] | Potency [2] | Potency [3] | Potency [4] | Potency [5] | Potency [6] | Potency [7] | Potency [8]

Clc1cc(Cl)c(-c2c(Cl)c(Cl)cc(Cl)c2Cl)cc1Cl
inactive: Potency [1] | Potency [2] | Potency [3] | Potency [4] | Potency [5] | Potency [7] | Potency [8]

CN(C)c1ccc(N=Nc2ccccc2C(=O)O)cc1
inactive: Potency [1] | Potency [2] | Potency [9] | Potency [4] | Potency [5] | Potency [6] | Potency [7] | Potency [8]

CC(C)=CCCC(C)CCOC(=O)C(C)C (stereo not given)
inactive: Potency [1] | Potency [2] | Potency [3] | Potency [9] | Potency [4] | Potency [5] | Potency [6] | Potency [7] | Potency [8]

CCc1ccc(O)c(C(C)(C)C)c1
inactive: Potency [1] | Potency [9] | Potency [4] | Potency [5] | Potency [6] | Potency [8]
active: Potency [2] 38.9 µM | Potency [7] 43.6 µM

C=C1C(C)(C)[C@@]2(Cl)C(Cl)[C@]1(Cl)C(Cl)(Cl)C2(Cl)Cl (stereo not given in full)
active: Potency [2] 53.9 µM

C[C@@H]1CC[C@H]2C(C)(C)[C@H]3C[C@@]12CC[C@@]3(C)O
active: Potency [10] 43.6 µM | Potency [5] 43.6 µM
inactive: Potency [1] | Potency [3] | Potency [6] | Potency [7] | Potency [8]

O=C1Nc2ccc(Cl)cc2[C@@](C#CC2CC2)(C(F)(F)F)O1
active: Potency [4] 23.9 µM
inactive: Potency [1] | Potency [6] | Potency [8]

COC(=O)C1=C(C)NC(C)=C(C(=O)OCCCN2CCC(c3ccccc3)(c3ccccc3)CC2)C1c1cccc([N+](=O)[O-])c1 (stereo not given)
active: Potency [9] 10.7 µM | Potency [4] 16.9 µM
inactive: Potency [1] | Potency [10] | Potency [5] | Potency [6] | Potency [7] | Potency [8]

CC(O)C#CC(C)O (stereo not given)
inactive: Potency [1] | Potency [4] | Potency [5] | Potency [6] | Potency [7] | Potency [8]

CC(C)OC(=O)c1cc(C(=O)OC(C)C)cc([N+](=O)[O-])c1
inactive: Potency [1] | Potency [3] | Potency [5] | Potency [6] | Potency [7] | Potency [8]

CNC(=O)c1cc(Oc2ccc(NC(=O)Nc3ccc(Cl)c(C(F)(F)F)c3)cc2)ccn1
inactive: Potency [1] | Potency [10] | Potency [5] | Potency [6] | Potency [7]
active: Potency [9] 3.38 µM | Potency [4] 4.25 µM

CCNc1nc(NC(C)CC)nc(OC)n1 (stereo not given)
inactive: Potency [2] | Potency [10] | Potency [3] | Potency [9] | Potency [4] | Potency [5] | Potency [6] | Potency [7] | Potency [8]

COc1cc(C(C)C)c2c(c1)S(=O)(=O)N(COc1cc(=O)n3cccc(OCCN4CCCCC4)c3n1)C2=O
inactive: cytotoxicity [1] 2.15% [at 15.8 µM] | cytotoxicity increase [10] -6.14% [at 15.8 µM] | activity change, negative = cytotoxic [3] -16.4% [at 15.8 µM] | activity change [5] 2.2% [at 15.8 µM, stronger effect = higher value] | activity change, negative = cytotoxicity [6] -4.58% [at 15.8 µM] | cytotoxicity increase [7] 14.9% [at 15.8 µM] | activity change, negative = cytotoxicity [8] -4.33% [at 19 µM]

c1ccc(Nc2cccc3ccccc23)cc1
inactive: Potency [1] | Potency [10] | Potency [3] | Potency [5] | Potency [6] | Potency [7] | Potency [8]

CC(C)C(=O)OCc1ccccc1
inactive: Potency [1] | Potency [3] | Potency [6] | Potency [8]

Cc1cc2c(C(C)C)c(O)c(O)c(C=O)c2c(O)c1-c1c(C)cc2c(C(C)C)c(O)c(O)c(C=O)c2c1O
inactive: Potency [1] | Potency [6] | Potency [7] | Potency [8]
active: Potency [5] 16.9 µM

C[C@]12CC[C@H]3C(=CCc4cc(O)ccc43)[C@@H]1CCC2=O
active: Potency [9] 43.6 µM
inactive: Potency [1] | Potency [10] | Potency [4] | Potency [5] | Potency [6] | Potency [7] | Potency [8]

O=C(NO)c1ccccc1
inactive: Potency [1] | Potency [3] | Potency [4] | Potency [6] | Potency [8]

CCCCCCCC/C=C\CCCCCCCC(=O)N(C)CC(=O)O
inactive: Potency [1] | Potency [3] | Potency [6] | Potency [7] | Potency [8]
active: Potency [10] 38.9 µM | Potency [5] 24.5 µM

O=C(Oc1ccccc1)c1cccc(C(=O)Oc2ccccc2)c1
inactive: Potency [1] | Potency [3] | Potency [5] | Potency [6] | Potency [7] | Potency [8]

C=CCCCCCCC=C
inactive: Potency [2] | Potency [10] | Potency [3] | Potency [9] | Potency [4] | Potency [5] | Potency [6] | Potency [7] | Potency [8]

c1cc[nH]c1
inactive: Potency [2] | Potency [10] | Potency [3] | Potency [9] | Potency [4] | Potency [5] | Potency [6] | Potency [7] | Potency [8]

O=Cc1ccc(F)cc1
inactive: Potency [2] | Potency [10] | Potency [3] | Potency [9] | Potency [4] | Potency [5] | Potency [6] | Potency [7] | Potency [8]

CC(C)(c1cc(Br)c(OCCO)c(Br)c1)c1cc(Br)c(OCCO)c(Br)c1
active: Potency [9] 12 µM
inactive: Potency [1] | Potency [10] | Potency [5] | Potency [6] | Potency [7] | Potency [8]

CC1=C(/C=C/C(C)=C/C=C/C(C)=C/C(=O)Nc2ccc(O)cc2)C(C)(C)CCC1
inactive: Potency [1] | Potency [5] | Potency [6] | Potency [7]
inactive and 26.8 µM (active): Potency [3]
active: Potency [9] 893 nM and 338 nM | Potency [4] 710 nM and 239 nM | Potency [8] 55.9 µM and 11.9 µM

CCOC(=O)N1CCC(=C2c3ccc(Cl)cc3CCc3cccnc32)CC1
inactive: Potency [1] | Potency [10] | Potency [5] | Potency [6] | Potency [7] | Potency [8]
active: Potency [4] 21.9 µM

CCCSS/C(CCO)=C(\C)N(C=O)Cc1cnc(C)nc1N
inactive: Potency [1] | Potency [3] | Potency [4] | Potency [5] | Potency [6] | Potency [7] | Potency [8]
